LYPLA1 inh – LYPLA1 inhibitors, primary screen, counter-screen for PME1 inhibitor project, biochemical, fluorescence polarization, FP-Rh probe ABPP; Acyl-protein thioesterase 1 (Homo sapiens), O75608; recombinant LYPLA1; inhibition, % at 5.9 µM; 320,000 tested, 0.16% active; AID 2174, 2009;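 active means inhibition above the mean of all tested compounds plus 3 SD, set per campaign, cut at about 14% in these data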;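 further: inhibitors block serine hydrolase probe labeling of LYPLA1 so polarization falls; 0% = enzyme with DMSO and 100% = wells lacking LYPLA1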
Target sequence (O75608 whole entry, looked up): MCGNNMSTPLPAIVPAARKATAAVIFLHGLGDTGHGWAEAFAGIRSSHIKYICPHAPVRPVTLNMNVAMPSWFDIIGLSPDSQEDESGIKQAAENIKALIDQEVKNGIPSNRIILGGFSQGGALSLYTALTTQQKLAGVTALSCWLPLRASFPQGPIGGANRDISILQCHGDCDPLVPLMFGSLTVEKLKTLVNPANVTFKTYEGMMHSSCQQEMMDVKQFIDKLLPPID
PREPL inhibitor – PREPL enzyme inhibitors, primary screen, biochemical, fluorescence polarization; recombinant PREPL, fluorescence polarization activity-based probe; AID 2751, 2010; inhibition, % at 5.96 µM; 320,000 tested, 0.68% active; in the data active means inhibition above about 43%;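 further: 0% = enzyme with DMSO and 100% = wells lacking enzyme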
ZTA DNA inh – counter-screen for EBNA-1 inhibitors: inhibitors of Epstein-Barr virus ZTA; P03206; ZTA-DNA binding, fluorescence polarization; inhibition, % at 11 µM; 320,000 tested, 0.15% active; in the data active means inhibition above about 33%
Target sequence (P03206 whole entry, looked up): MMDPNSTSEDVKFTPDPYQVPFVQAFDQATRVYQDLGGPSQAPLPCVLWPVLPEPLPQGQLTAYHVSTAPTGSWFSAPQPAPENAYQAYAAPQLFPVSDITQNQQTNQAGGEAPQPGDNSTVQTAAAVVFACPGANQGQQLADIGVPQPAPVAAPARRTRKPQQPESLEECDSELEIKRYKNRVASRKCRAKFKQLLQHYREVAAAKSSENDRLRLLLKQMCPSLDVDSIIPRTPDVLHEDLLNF
EBNA-1 inhibitor – EBNA-1 DNA-binding inhibitors, primary screen, biochemical, fluorescence polarization. inhibition, % at 14.8 µM. 300,000 tested, 0.34% active; in the data active means inhibition above about 28%
LYPLA2 counter – LYPLA2 inhibitors, primary screen, counter-screen for PME1 inhibitor project, biochemical, fluorescence polarization, FP-Rh probe ABPP; Acyl-protein thioesterase 2 (Homo sapiens), O95372; recombinant LYPLA2; inhibition, % at 5.9 µM; 320,000 tested, 0.38% active; AID 2177, 2009;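 active means inhibition above the screen-wide mean plus 3 SD, limit set per campaign, cut at about 26% in these data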;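 further: 0% = LYPLA2 with DMSO and 100% = wells lacking LYPLA2 enzyme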
Target sequence (O95372 whole entry, looked up): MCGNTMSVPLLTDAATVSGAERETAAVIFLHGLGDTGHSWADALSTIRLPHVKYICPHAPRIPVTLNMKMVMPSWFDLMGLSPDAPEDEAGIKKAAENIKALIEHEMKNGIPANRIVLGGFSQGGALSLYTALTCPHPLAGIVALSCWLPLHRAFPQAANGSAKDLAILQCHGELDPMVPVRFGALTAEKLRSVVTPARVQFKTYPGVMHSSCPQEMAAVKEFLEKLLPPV
EBNA-1 confirm – EBNA-1 DNA-binding inhibitors, retest, confirmation, biochemical, fluorescence polarization, triplicate | shares compounds with EBNA-1 inhibitor | Recombinant EBNA-1 DBD, Cy5-DNA fluorescence polarization | inhibition, % at 14.8 µM | 830 tested, 35% active;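 active means mean inhibition across replicates above a set limit taken from the earlier primary screen, cut at about 28% in these data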;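 further: plate controls were EBNA-1 protein with DMSO for no effect and wells lacking EBNA-1 for full effect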
ZTA DNA inh trip – EBV Zta DNA binding inhibitors, counter-screen for EBNA-1 inhibitor project, biochemical, fluorescence polarization, triplicate; 830 tested, under 10 active; inhibition, % at 11.1 µM; shares compounds with EBNA-1 inhibitor; Zta-ZRE DNA binding, Cy5 fluorescence polarization;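 active means mean inhibition over triplicates above a set limit taken from the primary EBNA-1 screen, cut at about 37% in these data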;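 further: purified full length Zta protein with Cy5 labeled ZRE DNA probe; 0% = Zta with DMSO and 100% = wells lacking Zta protein; inhibitors lower polarization by freeing the labeled DNA probe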
Numbers without * were called inactive; · = no result given. Shown are actives, neighbours in structure and some others; about 1.3% of the full set was active somewhere.

SMILES | LYPLA1 inh | PREPL inhibitor | ZTA DNA inh | EBNA-1 inhibitor | LYPLA2 counter | EBNA-1 confirm | ZTA DNA inh trip
Cc1ccc(NC(=O)COC(=O)/C=C/c2cccs2)cc1 | -1.7 | 17.7 | -0.6 | 39.0* | 6.0 | 10.8 | 8.1
N#Cc1ccsc1NC(=O)CN1C(=O)NC2(CCCCC2)C1=O | -11.4 | 7.0 | 6.9 | -4.8 | -15.7 | · | ·
Cc1sc2nc(SCC(=O)Nc3ccccc3F)[nH]c(=O)c2c1C | -1.4 | -4.0 | 0.8 | 29.7* | 2.3 | 42.3* | -16.4
CC(OC(=O)C1CC1C)C(=O)Nc1ncc(Cl)cc1Cl (stereo not drawn) | 4.1 | -3.1 | 7.2 | 4.8 | 1.4 | · | ·
Cc1c(NS(=O)(=O)c2ccc3c(c2)CCN3C(=O)C2CC2)c(=O)n(-c2ccccc2)n1C | -1.3 | -7.7 | 4.2 | 42.8* | 3.3 | -3.6 | 0.3
O=C(Nc1ccc(S(=O)(=O)N2CCC(C(=O)NC3CCCCC3)CC2)cc1)c1ccco1 | -2.5 | -1.5 | -1.9 | 38.0* | -6.9 | 33.6* | 0.4
CC1=CC2=NC(=O)/C(=C\c3cn(C)c4ccccc34)C(=N)N2O1 | 2.4 | -1.4 | -9.9 | 39.6* | 4.3 | 90.5* | 1.8
CC(C)CN(C(=O)COC(=O)c1ccccn1)c1c(N)n(Cc2ccccc2)c(=O)[nH]c1=O | 3.2 | 9.0 | -2.0 | 3.9 | 3.3 | · | ·
CCCc1cc(=O)oc2cc(OCc3cc(OC)c(OC)c(OC)c3)c(Cl)cc12 | 4.0 | -4.5 | 4.8 | 2.9 | 2.2 | · | ·
COc1ccc(NC(=O)c2cc(S(=O)(=O)N3CCc4ccccc43)cn2C)cc1OC | -3.8 | -2.9 | 7.0 | 39.8* | -4.2 | 38.9* | -0.9
CCCCN(C(=O)c1cc(CC)c(C)s1)c1c(N)n(CC(C)C)c(=O)[nH]c1=O | -2.3 | 3.3 | -16.3 | 66.4* | -5.5 | 4.3 | -6.2
O=C(CN1CCc2ccccc2C1)Nc1ccccc1C(=O)NC1CC1 | 1.0 | 0.2 | 11.2 | · | 0.5 | · | ·
COCCOC(=O)c1c(NC(=O)CNc2ccc(C)c(F)c2)sc(C(N)=O)c1C | 2.4 | 8.0 | -3.2 | 42.0* | 4.5 | 13.6 | 13.8
CCOC(=O)C1CCN(C2=NC(=O)/C(=C/c3ccc(OC)c(OC)c3)S2)CC1 | -1.7 | 0.5 | 15.2 | -1.5 | -2.1 | · | ·
CC(=O)Nc1ccc(NC(=O)/C=C/c2ccc3c(c2)OCO3)cc1 | -2.2 | 7.5 | -9.7 | -3.5 | -9.0 | · | ·
NC(=O)c1cc(-c2ccccc2)sc1NC(=O)Cc1ccc(S(=O)(=O)N2CCOCC2)s1 | -2.6 | 23.5 | -5.2 | 30.8* | 7.7 | 52.7* | 3.1
COc1cccc(CNC(=O)CN2C(=O)COc3ccc(S(=O)(=O)N4CCCCC4)cc32)c1 | -2.6 | 10.3 | 1.0 | -15.1 | 4.4 | · | ·
COc1ccc(-c2nnn(CC(=O)N(CC(=O)NCCC(C)C)Cc3cccs3)n2)cc1OC | 1.4 | -3.3 | -0.9 | 30.3* | -1.4 | 4.7 | 8.5
O=C1CC(c2ccccc2)CC(O)=C1C=NCc1ccccc1 (stereo not drawn) | 2.3 | -0.7 | 5.0 | -1.0 | -0.3 | · | ·
Cc1c(C(=O)Nc2c(F)cc(F)cc2Br)sc2ncn(CC(=O)N3CCCC3)c(=O)c12 | -0.6 | 10.9 | -5.5 | -7.2 | 2.9 | · | ·
Cc1cccc(N(C(=O)c2snc(C(N)=O)c2N)C(C(=O)NCC2CCCO2)c2ccc(N(C)C)cc2)c1C (stereo not drawn) | -0.8 | 0.2 | 14.2 | 40.2* | -6.5 | 97.4* | 10.4
CCCCN(C(=O)c1cccc(-n2cccc2)c1)c1c(N)n(Cc2ccccc2)c(=O)[nH]c1=O | -4.5 | -5.7 | 22.4 | 30.7* | -7.8 | -4.5 | -6.8
NCCSc1c(-c2ccc(F)cc2)[nH]c2ccccc12 | -1.4 | 26.9 | 8.4 | 1.5 | -3.4 | · | ·
O=C(COC(=O)Cn1cnc2ccccc2c1=O)Nc1ccccc1OC(F)F | · | -1.0 | · | · | · | · | ·
CNC(=O)/C(C#N)=C/c1c(N2CCN(c3ccccc3)CC2)nc2c(C)cccn2c1=O | -1.2 | 16.4 | -7.6 | -0.7 | -9.4 | · | ·
SMILES | LYPLA1 inh | PREPL inhibitor | ZTA DNA inh | EBNA-1 inhibitor | LYPLA2 counter | EBNA-1 confirm | ZTA DNA inh trip
COc1cccc(-c2cc(C(=O)Nc3cnn(Cc4ccc(F)cc4)c3)no2)c1 | -1.8 | 23.1 | -2.2 | 46.9* | 0.8 | 31.7* | 18.4
Cc1ccc(NC(=O)NCc2ccc3c(c2)OCO3)cc1C | -2.0 | -1.9 | 6.5 | 29.5* | -8.5 | -2.0 | 5.8
Cc1c(C(=O)NCc2ccc3c(c2)OCO3)sc2nc(-c3ccc(F)cc3)cn12 | -2.8 | -4.5 | -5.0 | 36.8* | -3.7 | 7.7 | 4.5
Cc1ccccc1NC(=O)CSc1nc2scc(C)c2c(=O)[nH]1 | 0.0 | -3.7 | -16.1 | 3.6 | 0.7 | · | ·
O=C(Nc1cccc(C(F)(F)F)c1)c1ccc2nc(-c3ccco3)c(-c3ccco3)nc2c1 | -13.6 | 28.6 | -21.2 | 68.0* | -11.0 | 4.0 | 8.4
O=C1N=c2ccccc2=C1c1sc(=S)n(Cc2ccccc2Cl)c1O | 3.8 | 9.3 | -4.7 | 1.8 | 5.3 | · | ·
Cc1cc(OCc2cc(C(=O)NC(C)c3c(C)nn(C)c3C)no2)cc(C)c1Cl (stereo not drawn) | -5.0 | -40.6 | 5.4 | 9.6 | -2.2 | · | ·
Cn1c(SCC(=O)c2ccc3c(c2)Cc2ccccc2-3)nnc1-c1ccccc1 | 5.0 | -4.6 | 5.8 | 0.3 | 7.2 | · | ·
O=c1oc2c(O)c(O)cc3c(=O)oc4c(O)c(O)cc1c4c23 | -11.2 | 54.2* | 25.9 | 38.6* | -1.2 | 46.7* | 36.9*
Cc1nc(S/C(=C/c2ccc(-c3ccc(C(=O)O)cc3)o2)C(=O)O)n[nH]1 | -2.6 | 4.9 | 12.3 | -6.4 | -3.7 | · | ·
COCCn1c(Cc2ccccc2)nnc1SCC(=O)NC(C)C | -2.3 | -8.1 | 18.6 | 87.5* | 0.2 | 2.5 | 3.2
COc1ccc(CNc2nc(NCc3ccc(OC)cc3)n(C(C)=O)n2)cc1 | 0.8 | 18.9 | -0.1 | 65.4* | -5.4 | 72.0* | 8.8
Cc1ccc(C(=O)CSc2nnc(CNc3ccc(C)cc3C)o2)cc1 | -5.3 | 9.5 | -10.0 | 30.7* | 6.5 | 0.9 | -6.5
COc1ccc(S(N)(=O)=O)cc1C(=O)OCC(=O)Nc1sccc1C#N | · | -3.6 | · | · | · | · | ·
NC(=O)c1ccccc1NC(=O)c1cccc(C(=O)Nc2ccccc2C(N)=O)n1 | 0.1 | 0.2 | 11.2 | 34.8* | 5.7 | 35.9* | 3.8
CCOC(=O)C(=Cc1c[nH]c2ccc(S(=O)(=O)N(C)C)cc12)C(=O)OCC | -3.8 | -4.5 | 11.9 | -8.6 | 0.5 | · | ·

Compound activity (PubChem BioAssay)
